From PubChem BioAssay
IL-1B inflam inh: qHTS for Inhibitors of Inflammasome Signaling: IL-1-beta AlphaLISA Primary Screen. THP-1 LPS/ATP IL-1B secretion, AlphaLISA, 16 h; active compounds read low. activity change, % at 57.5 µM. 360,000 tested, 4.7% active. AID 743279, 2014; in the data active = activity change below about -50%; inconclusive = mostly about -30% to -49%
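Secreted IL-1B measured by AlphaLISA bead assay after 16 h compound exposure of THP-1 cells; compounds (final up to 57.5 uM) added 1 h before LPS (250 ng/mL) and ATP (1.25 mM) stimulation; lower signal means less secretion.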
TDP1 block: qHTS Assay for Inhibitors of Tyrosyl-DNA Phosphodiesterase (TDP1); Potency, µM (series often up to 130 µM), for the others: at the highest dose activity change, negative = inhibition, most hits filed as inhibitors; recombinant TDP1, AlphaScreen DNA substrate cleavage; Tyrosyl-DNA phosphodiesterase 1 (Homo sapiens), Q9NUW8; AID 485290, 2010; 350,000 tested, 0.28% active; note: potency is the fitted concentration of half-maximal effect; nearly all actives have a fitted effect of over 40% in size
Target sequence (Q9NUW8 whole entry, looked up): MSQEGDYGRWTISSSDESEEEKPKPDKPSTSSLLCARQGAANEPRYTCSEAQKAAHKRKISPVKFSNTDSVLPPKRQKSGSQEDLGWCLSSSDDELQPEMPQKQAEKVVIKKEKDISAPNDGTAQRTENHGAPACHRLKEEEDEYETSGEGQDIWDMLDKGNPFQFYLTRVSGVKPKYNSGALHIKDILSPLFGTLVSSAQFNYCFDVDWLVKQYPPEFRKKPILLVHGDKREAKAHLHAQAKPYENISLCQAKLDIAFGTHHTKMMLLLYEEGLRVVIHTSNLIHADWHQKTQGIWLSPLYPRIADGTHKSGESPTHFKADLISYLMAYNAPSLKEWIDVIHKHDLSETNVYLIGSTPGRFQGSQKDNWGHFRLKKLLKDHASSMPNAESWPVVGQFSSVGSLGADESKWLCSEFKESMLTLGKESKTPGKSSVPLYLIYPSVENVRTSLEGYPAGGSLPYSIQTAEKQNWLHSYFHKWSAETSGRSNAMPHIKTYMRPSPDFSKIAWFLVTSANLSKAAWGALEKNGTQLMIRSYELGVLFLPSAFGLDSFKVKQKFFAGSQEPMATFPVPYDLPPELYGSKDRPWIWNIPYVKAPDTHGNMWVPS
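Compounds were preincubated with Tdp1 (1 nM final) for 15 min at room temperature before substrate (15 nM final) started a 5 min reaction; beads (10 ug/ml final) were then added for 10 min before AlphaScreen detection.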
ELG1 DNA repair: qHTS screen for small molecules that inhibit ELG1-dependent DNA repair in human embryonic kidney (HEK293T) cells expressing luciferase-tagged ELG1 | HEK293T ELG1-luciferase reporter, luminescence, 16 h; DNA damage induced by 5-fluorouridine | Potency, µM (doses to about 46.1 µM), for the others: top-dose activity change, negative = inhibition, hits mostly inhibitors | 330,000 tested, 2.3% active | AID 504467, 2011; note: potency is the fitted concentration of half-maximal effect; nearly all actives have a fitted effect of over 55% in size
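Cells (2,000 per well) received 5-fluorouridine plus test compound or DMSO and were incubated 16 hr at 37 °C, 5% CO2. Luciferase activity was read by luminescence 30 min after ONE-Glo addition; signal suppression marked inhibition of damage-induced ELG1 function.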
DT40 TDP1 CPT: qHTS for Inhibitors of human tyrosyl-DNA phosphodiesterase 1 (TDP1): qHTS in cells in presence of CPT | chicken DT40 Tdp1-/-;hTDP1 cells + 20 nM CPT, ATP luminescence, 48 h | Potency, µM (top dose mostly 46.2 µM), without a hit: at the top dose activity change, negative = growth inhibition, actives largely listed as inhibitors | 420,000 tested, 12% active | AID 686979, 2013; note: potency is the fitted concentration of half-maximal effect; nearly all actives have a fitted effect of over 55% in size
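Chicken DT40 Tdp1-/- cells complemented with human TDP1, 400 cells/well, exposed to compounds plus 20 nM camptothecin for at least 48 h at 37 C; viability read as ATP content by CellTiter-Glo luminescence.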
Giardia kill: Small Molecules that selectively kill Giardia lamblia: qHTS | AID 540267, 2011 | activity change, % at 7.66 µM, hits read low | Giardia lamblia trophozoite viability | 340,000 tested, 0.15% active; in the data active = activity change below about -80%; inconclusive = between about -30% and that limit;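 note: parasites exposed to compound for two days anaerobically before the ATP read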
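Giardia trophozoites, 100 cells per well, were exposed to compounds for 48 hrs at 37 deg C under anaerobic conditions; viability was then read as ATP content by bioluminescence after 15-30 min at room temperature.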
DT40 TDP1 no CPT: qHTS for Inhibitors of human tyrosyl-DNA phosphodiesterase 1 (TDP1): qHTS in cells in absence of CPT. Potency, µM (highest dose often 46.2 µM), inactives show at the highest dose activity change, negative = growth inhibition, actives largely listed as inhibitors. 420,000 tested, 15% active. DT40 Tdp1-/- hTDP1 cells, no CPT, ATP luminescence, 48 h; note: potency is the fitted concentration of half-maximal effect; nearly all actives have a fitted effect of over 55% in size
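No-CPT arm: Tdp1-/-;hTDP1 DT40 cells (400/well) plus compounds, incubated ≥48 hr at 37 °C. Readout CellTiter-Glo luminescence.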
* hit, by the source's call; ? = inconclusive; . = no result given; [ ] = dose if it differs, or a comment. Sampled rows, rich in hits. Any-hit rate of the full collection: about 19%. Unless noted, calls come from the whole dose curve; as a rule, active = well fitted curve in the direction sought with a large enough effect; inconclusive = small, poorly fitted or top-dose-only effect, or another doubt; inactive = no such curve, though single readings can be large; an effect the other way counts as inactive or inconclusive. % is set by controls: 0 for no effect and ±100 for the full control effect.

SMILES	IL-1B inflam inh	TDP1 block	ELG1 DNA repair	DT40 TDP1 CPT	Giardia kill	DT40 TDP1 no CPT
CO/N=C/c1ccc(Oc2ccc([N+](=O)[O-])cc2[N+](=O)[O-])c(OC)c1	-15	5%	11%	?	13	16µM*
CCOC(=O)c1c(C)[nH]c(C(=O)N/N=C\c2ccccc2Cl)c1C	0	-5%	-12%	16µM*	4	16µM*
Cc1ccc(NC(=O)c2ccc(S(=O)(=O)N3CC(C)CC(C)C3)cc2)cc1S(=O)(=O)N1CCOCC1 (stereo not given)	-22	.	.	16µM*	8	7.3µM*
Cc1ccc(C)n1-c1ccc(NC(=O)c2ccccc2)cc1	-53*	-3%	?	?	7	?
COc1cccc(NS(=O)(=O)c2ccc3[nH]c4c(c3c2)CCCCCC4)c1	.	11%	.	16µM*	6	21µM*
Cc1nc(SCc2ccc(O)c([N+](=O)[O-])c2)c([N+](=O)[O-])[nH]1	-23	9%	-4%	21µM*	-7	21µM*
Cc1sc2ncnc(N3CCC(C(=O)Nc4cc(Cl)ccc4Cl)CC3)c2c1C	-1	.	?	?	4	?
COC(=O)c1cc(-c2ccc(OC)c(OC)c2)c2c(=O)[nH]c(=O)n(C)c2n1	-4	3%	5%	-9%	22	7%
COc1ccccc1C(CNc1ccc(S(=O)(=O)N2CCCC2)cc1[N+](=O)[O-])N(C)C (stereo not given)	?	8%[56.1 µM]	12µM*	13µM*	4	?
CCCCOC(=O)c1ccc(Nc2ncnc3c2cnn3-c2cccc(C)c2)cc1	.	3%	.	-25%	.	-14%
CCc1ccc(N2C(=O)CC(Cn3nc(C)cc3C)C2=O)cc1 (stereo not given)	0	0%	2%	2%	-2	0%
CCCCNC(=S)N1CCN(c2ccccc2Cl)CC1	-58*	10%	-15%	-4%	14	-25%
O=C(NCC(c1cccnc1)N1CCc2ccccc21)c1ccc(Cl)cc1 (stereo not given)	.	5%	.	10µM*	.	12µM*
CC1(O)/C=C\C=C(\CO)C2CC(C)(C)C2(O)CC1 (stereo not given)	.	2%	.	-6%[9.04 µM]	.	1%[9.04 µM]
CC(C(=O)Nc1ccccc1)N1CCN(c2ccccn2)CC1 (stereo not given)	3	.	7%	-8%	3	8%
Cc1ccc(CSc2ncnc3onc(C)c23)cc1	11	0%	0%	14%	-6	-16%
Brc1ccc2[nH]c3c(c2c1)CCC3	-21	4%	?	-5%	12	-12%
O=C(CN1CCC(n2nnc3cc(F)ccc32)CC1)NC1CC1	2	2%	0%	12%	-7	-3%
CCOc1cc(N2CCOCC2)c(OCC)cc1NC(=O)C(C)C	14	6%	0%	-22%	-28	-15%
COc1ccc([N+](=O)[O-])c(S(=O)(=O)c2ccc(Cl)cc2)n1	-95*	12%	19%	1µM*	7	0.65µM*
COc1ccccc1NC(=O)Cc1nn(C)c(=O)c2ccccc12	3	-3%	-26%	16µM*	3	8.2µM*
CC(C)C(=O)Nc1cccc(C(=O)Nc2nccs2)c1	-21	5%	-10%	?	10	-20%
Cc1cc(NC(=O)c2ccc(Cl)cc2Cl)n(CCC#N)n1	12	2%	17%	-13%	-11	-9%
CCc1ccc(C2=CC(c3c(F)cccc3Cl)n3c(nc4ccccc43)N2)cc1 (stereo not given)	.	7%	.	18µM*	.	7.3µM*
Cc1cccc(N2C(=O)CSC23C(=O)N(CC(=O)NCc2ccccc2Cl)c2ccccc23)c1 (stereo not given)	.	2%	.	?	.	21µM*
SMILES	IL-1B inflam inh	TDP1 block	ELG1 DNA repair	DT40 TDP1 CPT	Giardia kill	DT40 TDP1 no CPT
COc1ccc(/C=N/NC(=O)c2ccc(NC(=O)c3ccccc3Br)cc2)cc1	-56*	-3%	?	?	19	?
COc1cc(C(C)=O)ccc1Oc1ncnc2c1cnn2-c1ccccc1	-2	3%	14%	?	9	?
O=C(c1ccncc1)N(c1ccc2oc3c(c2c1)CCCC3)S(=O)(=O)c1ccc(F)cc1	-138*	4%	5%	?	-19	?
CN(Cc1ccc(Cl)c(Cl)c1)C(=O)c1ccccc1SCC(=O)N1CCCC1	-72*	4%	?	?	-9	21µM*
O=C(NCc1ccccn1)c1ccc(-c2ccccc2)cc1	?	6%	?	13%	3	-1%
Cc1ccc(-n2nnnc2-c2cnoc2-c2cccc(F)c2)cc1	47	3%	-2%	26µM*	4	?
COc1cccc2c1O/C(=N\O)C(C(=O)Nc1ccc(C)cc1)C2 (stereo not given)	0	.	-24%	5.8µM*	7	5.2µM*
Clc1ccc(C2=NN(c3ccccc3)C(c3ccco3)C2)cc1 (stereo not given)	7	?	?	3%	25	-16%
C[C@H](CO)N1C[C@H](C)[C@@H](CN(C)C(=O)Nc2ccccc2)Oc2ccc(NC(=O)Nc3ccc(C(F)(F)F)cc3)cc2C1=O	-10	2%	8%	?	-4	?
O=C(Cn1nc(Cc2cccnc2)c2ccccc2c1=O)N1CCN(c2ccc(F)cc2)CC1	.	1%	.	?	.	23µM*
CCOc1ccccc1NC(C)C(=O)NC(=O)NC1CCCCC1 (stereo not given)	39	5%	26%	18µM*	17	-28%
Cc1ccc(NS(=O)(=O)c2cccc(C(=O)OCC(=O)NCc3ccco3)c2)cc1	41	-1%	-11%	?	6	?
CCOC(=O)C[C@H]1c2cc(F)ccc2S(=O)(=O)N1Cc1ccc(OC)cc1	39	.	.	?	-13	?
O=c1cc(/C=C/c2c(F)cccc2Cl)[nH]c2ccccc12	18	3%	?	?	-13	?
C=CCC[C@H](Cc1ccc(F)cc1)C(=O)OC[C@@H](C)NC(=O)[C@H](CC=C)CC(=O)N(CCO)Cc1ccccc1	0	0%	?	15µM*	-13	18µM*
CC(OC(=O)Cc1c[nH]c2ccccc12)C(=O)Nc1ccccc1[N+](=O)[O-] (stereo not given)	31	0%	13%	-14%	-14	-15%
